About 660 (0.22%) of roughly 300,000 compounds were called active. The sample holds actives, similar compounds and a random draw of the others, so the mix is not that of the screen. Unmarked numbers belong to inactive results.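 How the source made its calls: active means mean replicate score, as percent of positive control, at or above 50; inconclusive means mean below 50 but at least one replicate at or above 50; inactive means mean and every replicate below 50.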
Test: blockers of SFLLRN-triggered platelet ATP release – cell-based, MLPCN, human platelets, primary screen (AID 1663)
Conditions: human platelet-rich plasma, SFLLRN dense granule ATP release, luminescence; hits give high values;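 compounds screened at 7.5 µM in platelet-rich plasma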

| SMILES | inhibition |
| --- | --- |
| COc1cccc(N2CCN(c3ccc4nnc(CCC(=O)N5CCN(C)CC5)n4n3)CC2)c1 | 7.34% |
| O=C(O)CC/C(=C\c1cc2c(cc1Br)OCO2)c1nc2ccccc2s1 | 17.4% |
| COC(=O)c1c(NC(=O)c2ccccc2F)sc2c1C(C(=O)OC)CC2 (centres undefined) | 2.31% |
| O=C(COC(=O)c1ccc[nH]c1=O)Nc1ccc2c(c1)OC(F)(F)O2 | 5.92% |
| Cc1ccnc(NC(=O)c2ccoc2C)c1 | 50.8% (active) |
| CC(NC(=O)c1ccccc1C(=O)O)c1ccc(-n2ccnc2)cc1 (centres undefined) | 13.8% |
| CN(C)S(=O)(=O)c1cccc(C(=O)OCC(=O)N2CCCC2=O)c1 | -9.7% |
| COc1ccc(C(=O)COC(=O)c2ccc3ccccc3n2)cc1 | -2.98% |
| COc1ccc(/C=N/NC(=O)c2ccccc2)cc1OS(=O)(=O)c1ccccc1 | 2.24% |
| O=C1/C(=C/c2ccc(F)cc2)SC(=S)N1NS(=O)(=O)c1ccccc1 | -3.17% |
| O=C(CSc1ccc2nnc(-c3ccccc3)n2n1)N1CCCc2ccccc21 | 17.4% |
| CC(C)(CNCC(O)c1ccccc1)N1CCOCC1 (centres undefined) | 1.36% |
| CCOc1ccc(C(=O)Nc2ccc(S(=O)(=O)NCC3CCCO3)cc2)cc1OCC (centres undefined) | -1.27% |
| O=C(N/N=C/c1ccccn1)c1cccc(NC(=O)c2ccc(Cl)cc2)c1 | 1.55% |
| C=CCn1c(C)cc(C2=NNC(=NCC)SC2)c1C | 50.4% (active) |
| COc1cc(SC)ccc1C(=O)Nc1cc(C)ccn1 | 5.66% |
| CCn1c(SCC(=O)NC2CCCC2)nnc1-c1ccoc1C | -1.97% |
| Cc1nc(CC(=O)NNS(=O)(=O)c2ccc(F)c(Cl)c2)cs1 | 12.2% |
| COc1ccc(Cc2nnc(NC(=O)c3ccc(OC)cc3OC)s2)cc1 | -12.4% |
| COc1cc2c(cc1OC)CN(CC(=O)Nc1ccc(F)cc1)CC2 | 7.57% |
| Cc1ncn2cc(-c3ccc(Cl)cc3Cl)[nH]c(=O)c12 | -3% |
| O=C(Oc1ccc(Br)cc1)c1cccnc1 | 3.93% |
| Cc1ccc(OCC(=O)Oc2ccccc2[N+](=O)[O-])cc1 | -2.97% |
| Brc1ccc(C2CC(c3ccccc3)=Nc3ccccc3N2)cc1 (centres undefined) | 7.02% |

| SMILES | inhibition |
| --- | --- |
| CCOC(=O)C1CCN(Cc2nnc(-c3cccc(Br)c3)o2)CC1 | 2.47% |
| COc1ccc(S(=O)(=O)NCCCc2ccccc2)cc1 | 16% |
| OCCC1CN(Cc2cccc(OC3CCCC3)c2)CCN1Cc1ccsc1 (centres undefined) | -11.2% |
| COc1ccc(C(=O)N2CCCC(C(=O)c3ccccc3OC)C2)cc1OC (centres undefined) | 2.76% |
| c1ccc2[nH]c(-c3nc4ccccc4[nH]3)nc2c1 | 76.6% (active) |
| Cc1nonc1C(=O)N/N=C/c1ccc(O)cc1 | 103% (active) |
| CNC(=O)C1CC(=O)N(Cc2ccc3c(c2)OCO3)C(=Nc2ccc(F)cc2)S1 (centres undefined) | -5.44% |
| CC(C(=O)NC1CCCCC1)N1C(=O)c2cccc3cccc1c23 (centres undefined) | 7.75% |
| COc1ccccc1OCc1ccc(C(=O)N2CCN(C)CC2)o1 | -1.97% |
| O=C(c1ccco1)N1CCN(CCOc2ccccc2)CC1 | -1.03% |
| Cc1nc2cc(NC(=O)NC3CC3)ccc2n1C | -7.31% |
| O=C(Nc1ccc(-n2cccn2)cc1)C1CCN(Cc2ccsc2)CC1 | 0.088% |
| Cc1nc2ccc(C(=O)N/N=C/c3ccc(O)cc3)cc2[nH]1 | -1.64% |
| CCOc1ccc(C(=O)Nc2cccc(SC)c2)cc1 | 25.4% |
| O=C(Nc1ccn(Cc2ccc(F)cc2)n1)c1ccncc1 | 50.5% (active) |
| COc1ccc(/C=N/NC(=O)Cn2cc(C(F)(F)F)ccc2=O)cc1 | 3.51% |
| C=CCNCCCCOc1ccccc1 | 3.06% |
| COc1ccc(NC(=O)c2cc(-c3ccc(C)cc3)on2)cc1 | 7.98% |
| O=C(CCn1nnnc1CN1CCOCC1)N1CCC(c2ccccc2Cl)C1 (centres undefined) | 2.44% |
| C=CCN(C(=O)Nc1ccc2c(c1)nc(C)n2C)c1ccccc1 | 3.61% |
| Cc1ccc(S(=O)(=O)c2nc(NCCCn3ccnc3)sc2Cl)cc1 | -1.94% |
| O=C(c1ccco1)N1CCN(C(=O)c2ccc(COc3ccc(F)cc3)o2)CC1 | 60.5% (active) |
| COc1ccc(C(=O)Nc2ccccc2C(=O)NCc2ccco2)cc1 | 12% |
| COc1cc2c(cc1OC)/C(=C/C(=O)c1ccc(NC(C)=O)cc1)NCC2 | 55.3% (active) |

| SMILES | inhibition |
| --- | --- |
| CCN(CC(=O)Nc1ccc(C)c(S(=O)(=O)N(C)C)c1)Cc1ccccc1 | 2.21% |
| O=C(CSc1nnc(SCc2ccc(F)cc2)s1)Nc1ccc(C(=O)O)cc1 | 65.9% (active) |
| CCOCCCN(C(=O)Cn1nnc(-c2ccc(OC)c(OC)c2)n1)C(CC)C(=O)NC1CCCC1 (centres undefined) | 7.27% |
| C/C(=N\N=C(N)N)c1ccc(Cl)cc1 | -7.88% |
| CSCCC(NC(=O)COc1ccccc1)C(=O)OCCOc1ccc(F)cc1 (centres undefined) | -11.3% |
| O=C(Nc1ccc(Cl)cc1)Nc1ccc(Oc2cccnc2)nc1 | 2.76% |
| CCOC(=O)/C(N=Nc1cc(C(=O)O)cc(C(=O)O)c1)=C(\O)CCl | 10.2% |
| Cn1c(=O)n(CCc2ccccc2)c(=O)c2c1nc1n2CCCN1c1ccccc1 | -2.86% |
| O=C(NCC1(N2CCCCC2)CCCCC1)c1ccc(NS(=O)(=O)c2ccc(F)cc2)cc1 | 52.6% (active) |
| Cc1onc(C(=O)Nc2ccc3c(c2)OCO3)c1[N+](=O)[O-] | 75.7% (active) |
| CCN1CCN(C(=O)c2ccc(CN(c3ccc(C)c(C)c3)S(C)(=O)=O)cc2)CC1 | 3.03% |
| CC1(c2ccc(Cl)cc2Cl)NC(=O)N(CC(=O)Nc2cccnc2Cl)C1=O (centres undefined) | -2.12% |
| OC(c1nc2ccccc2[nH]1)C(O)C(O)C(O)c1nc2ccccc2[nH]1 (centres undefined) | -3.4% |
| CCOC(=O)Cc1cc(=O)[nH]c(/N=C(\N)Nc2ccc(OC)cc2)n1 | 8.61% |
| Cc1sc2ncn(CC(=O)NCCCC(=O)N(C)Cc3ccccc3)c(=O)c2c1C | 10.8% |
| CCN(CC)C(=O)Oc1ccc(Br)cc1C(=O)Nc1ccc(F)c(Cl)c1 | -3.91% |
| Cc1ccc(Oc2nc(-c3ccccn3)nc3ccccc23)cc1 | 7.76% |
| CCn1c(SC(C)C(=O)Nc2ccc(N3CCOCC3)cc2)nnc1-c1ccco1 (centres undefined) | -6.89% |
| CC(=O)c1nnn(-c2ccc(Cl)cc2C#N)c1C | -27.7% |
| O=S(=O)(Nc1ncccn1)c1ccc(NS(=O)(=O)c2cccc(Cl)c2Cl)cc1 | 1.24% |
| COC(=O)/C=C\C(=O)Nc1cccc([N+](=O)[O-])c1 | 73% (active) |
| Cc1nn(CC(=O)NCC2CCCO2)c(=O)c2cc3ccccc3n12 (centres undefined) | -4.75% |
| COc1ccc(NC(=O)/C(Cl)=C(/Cl)S(=O)Cc2ccc(C)cc2)cn1 (centres undefined) | 59% (active) |
| CC(=O)Nc1ccc(C(=O)/C=C/c2ccc[nH]2)cc1 | -21.1% |

| SMILES | inhibition |
| --- | --- |
| COc1ccc(/C=N/NC(=O)c2ccc3c(c2)OCCO3)c(OC)c1 | -1.2% |
| Oc1ccc(CNc2ccccc2O)cc1 | 4.21% |
| O=C(NCc1ccccc1)C1CCN(C(=O)Cc2ccccc2)CC1 | -35.6% |
| C=CCn1c(-c2ccc(Cl)cc2)ccc(C#N)c1=O | 1.51% |
| O=C(Nc1cccc(-c2cscn2)c1)C1CCN(Cc2ccsc2)CC1 | -6.81% |
| CCN(CC)S(=O)(=O)c1ccc(-c2cn3ccc(C)cc3n2)cc1 | 5.08% |
| COC(=O)CN1C(=O)C(C)(C)Oc2ccc(C(=O)Nc3cccc(OC)c3)cc21 | -3.5% |
| [O-][N+]12CCCCC1CCCC2CO (centres undefined) | 4.81% |
| COc1ccc(C(C)=O)cc1CN1C(=O)NC2(CCCCC2C)C1=O (centres undefined) | -14.5% |
| O=C1NNC(c2ccccc2)=N/C1=C\c1ccc(Cl)cc1 | -15.9% |
| O=[N+]([O-])c1ccc2c(c1)Nc1nc3ccccc3nc1N2 | -4.77% |
| Cc1cnc(NC(=O)c2ccccn2)s1 | 52.7% (active) |
| O=C(CN(C(=O)c1nsc(Cl)c1Cl)c1cccc(F)c1)NC1CCCC1 | -4.29% |
| COC(=O)c1sc(NC(=O)c2ccc(OC)cc2OC)nc1C | 57.3% (active) |
| Cn1c(-c2ccco2)nc2cc3ccccc3cc21 | 66.2% (active) |
| Cc1ccc(NC(=O)OCc2cncs2)cc1 | -1.58% |
| CC(C)Cn1c(=O)c2ccccc2n2c(CCC(=O)NCc3ccccn3)nnc12 | 3.52% |
| CC(CCc1ccc(O)cc1)NCc1ccc(Cl)cc1Cl (centres undefined) | 1.67% |
| Cc1nn(C)c(Cl)c1CN1CCC(Oc2ccc(C(=O)N3CCCC3)cc2)CC1 | 0.366% |
| CCOc1ccc(C2C3=C(CCCC3=O)N(CC(=O)O)C3=C2C(=O)CCC3)cc1 | -23.7% |
| Nc1nonc1-n1nnc(C(=O)N/N=C/c2ccc(Cl)cc2)c1-c1ccc2c(c1)OCO2 | 2.68% |
| CC[n+]1cc(C)ccc1/C=C/c1ccc(N(C)C)cc1 | 9.22% |
